Source: ChEMBL document CHEMBL3988442, “University of Dundee, Small-Polar-MMV Screening Library” (2021)
The campaign covered roughly 69,000 compounds. About 1,000 (1.4%) showed an effect of 50% or more. For the sample, strong results were picked, then their nearest neighbours and some compounds at random.

System: Leishmania donovani
Experiment: Leishmania intramacrophage assay
Format: functional, organism-based
Design: scale not given: in the data most compounds retested in dose-response had high values

COc1ccc2c(c1OC)Cc1c-2nc(N)c(C#N)c1C1CCOC1 (centres undefined)
Percent Effect (30.3 µM, […]): 11.41%

N#Cc1c(N)nc2c(c1C1CCOC1)CCc1cc(O)ccc1-2 (centres undefined)
Percent Effect (30.3 µM, […]): -89.94%

COc1ccc2c(c1)Cc1c-2nc(N)c(C#N)c1C1CCOC1 (centres undefined)
Percent Effect (30.3 µM, […]): 63.86%

Cc1nn(C)c(N(C)C)c1CNCc1cccc(OCCN(C)C)c1
Percent Effect (30 µM, 30.03 µM): -13.13%

Cc1cc(C)n(C2CN(CC(=O)N(C)Cc3ccco3)C2)n1
Percent Effect (30.3 µM, […]): -0.4731%

COc1cccc(CN(C)C(=O)CN2CC(n3nc(C)cc3C)C2)c1
Percent Effect (30 µM, 30.03 µM): 4.207%

COc1ccccc1CN(C)C(=O)CN1CC(n2nc(C)cc2C)C1
Percent Effect (30.3 µM, […]): 72.41%

CC(=O)N1CCC(N2CC[C@H](c3nc4cc(C)ccc4o3)C2)CC1
Percent Effect (30.3 µM, […]): 22.67%

CCn1nc(C)c2ncnc(NCC(=O)N3CCOCC3)c21
Percent Effect (30 µM, 30.03 µM): 13.04%

CCN(CC)C(=O)Cn1ccc2cc(NC(=O)NC3CC3)ccc21
Percent Effect (30 µM): 18.91%

O=C(c1cscn1)N1CC[C@H]2[C@@H]1CCC(=O)N2c1ccccc1
Percent Effect (30.3 µM, […]): 4.628%

Cc1ccoc1C(=O)N1CC[C@H]2[C@@H]1CCC(=O)N2c1cccnc1.O=C(O)C(F)(F)F
Percent Effect (30.3 µM, […]): 3.255%

Cc1ccc(C(=O)N2CC[C@H]3[C@@H]2CCC(=O)N3c2cccnc2)o1.O=C(O)C(F)(F)F
Percent Effect (30.3 µM, […]): 56.88%

O=C(c1cnccn1)N1CC[C@H]2[C@@H]1CCC(=O)N2c1cccnc1
Percent Effect (30.3 µM, […]): 69.01%

Cc1cnc(N2CC[C@H]3[C@@H]2CCC(=O)N3c2ccccc2)nc1.O=C(O)C(F)(F)F
Percent Effect (30.3 µM, […]): 39.44%

O=C(O)C(F)(F)F.O=C1CC[C@H]2[C@H](CCN2c2ncc(F)cn2)N1c1ccccc1
Percent Effect (30.3 µM, […]): 36.83%

O=C(O)C(F)(F)F.O=C1CC[C@H]2[C@H](CCN2c2ncccn2)N1c1ccccc1
Percent Effect (30.3 µM, […]): 50.79%

O=C(c1cccs1)N1CC[C@H]2[C@@H]1CCC(=O)N2c1cccnc1
Percent Effect (30.3 µM, […]): -14.6%

Cc1cnc(C(=O)N2CC[C@H]3[C@@H]2CCC(=O)N3c2cccnc2)cn1.O=C(O)C(F)(F)F
Percent Effect (30.3 µM, […]): 26.72%

CCc1cc(NCCc2cnccn2)n2nc(C)c(C)c2n1
Percent Effect (30.3 µM, […]): 3.819%

CNC(=O)[C@H]1CCS(=O)(=O)[C@@H]2CN(Cc3ccc(OC)cc3)C[C@H]12
Percent Effect (30 µM, 30.03 µM): 7.266%

Cc1cccc(C(=O)N2CCCCC2c2nc3cc(F)ccc3[nH]2)n1 (centres undefined)
Percent Effect (30.3 µM, […]): 32.48%

Cc1noc([C@H]2C[C@@H]3CCN(c4nnc(C)s4)C[C@H]3O2)n1.O=C(O)C(F)(F)F
Percent Effect (30.3 µM, […]): 7.673%

Cc1noc([C@@H]2C[C@@H]3CCN(c4nnc(C)s4)C[C@H]3O2)n1.O=C(O)C(F)(F)F
Percent Effect (30.3 µM, […]): 45.73%

Cc1noc([C@@H]2CC[C@@H]3[C@@H](CCN3c3nnc(C)s3)O2)n1.O=C(O)C(F)(F)F
Percent Effect (30.3 µM, […]): 50.59%

O=C(NCCc1nnc2n1CCC2)NCC1(c2ccccc2F)CC1
Percent Effect (30.3 µM, […]): 6.319%

CC(C)NC(=O)C[C@@H]1CCNC[C@@H]1Cc1cc(-c2ccccc2)on1
Percent Effect (30.3 µM, […]): -4.938%

O=C(NCC1CC2(CO1)CN(c1ncccn1)C2)C1CCC1 (centres undefined)
Percent Effect (30.3 µM, […]): 1.586%

CCOC(=O)N1CCC(NC(=O)Nc2cccnc2OCC)CC1
Percent Effect (30 µM): 21.62%

COCCNC(=O)c1cc(-c2ccc3c(c2)CCO3)n[nH]1
Percent Effect (30.3 µM, […]): -2.658%

O=C(Nc1ccccc1)C1CN(CC2CC2)CC12CCOCC2.O=C(O)C(F)(F)F (centres undefined)
Percent Effect (30 µM, 30.03 µM): 52.69%

O=C(Nc1ccccc1)C1CN(Cc2ccco2)CC12CCOCC2.O=C(O)C(F)(F)F (centres undefined)
Percent Effect (30.3 µM, […]): 14.17%

O=C(Nc1ccccc1)C1CN(CC2CCOCC2)CC12CCOCC2.O=C(O)C(F)(F)F (centres undefined)
Percent Effect (30.3 µM, […]): 6.071%

Cc1nccn1C1CCCN(C(=O)CCNc2ncccn2)C1 (centres undefined)
Percent Effect (30 µM): -4.975%

COc1ncccc1CN1CCc2[nH]nc(C(=O)N(C)C)c2C1
Percent Effect (30.3 µM, […]): 13.46%

FC(F)(F)c1nc(NC2CCc3ncnn3C2)c2ccccc2n1 (centres undefined)
Percent Effect (30.3 µM, […]): -21.34%

FC(F)(F)c1nc(NC2CCCC2)c2ccccc2n1
Percent Effect (30 µM, 30.03 µM): 52.6%

FC(F)(F)c1nc(NC2CCCCC2)c2ccccc2n1
Percent Effect (30.3 µM, […]): 22.7%

COc1ccc(NC(=O)CCc2c(C)nc3cc(O)nn3c2C)cn1
Percent Effect (30 µM, 30.03 µM): 19.21%

CCC(CC)C(=O)N1CCN(Cc2nc3ccccc3c(=O)[nH]2)CC1
Percent Effect (30.3 µM, […]): 0.3817%

Cc1cc(CN(C)C2CCN(c3cccc(-c4cscn4)c3)CC2)on1
Percent Effect (30.3 µM, […]): 19.61%

CN(C)CCCN(C)C1CCN(c2cccc(-c3cscn3)c2)CC1
Percent Effect (30.3 µM, […]): 61.93%

O=C1CCCN1c1cccc(N2CCC(NCCc3cscn3)CC2)c1
Percent Effect (30.3 µM, […]): 16.35%

c1cc(-c2cscn2)cc(N2CCC(NCCc3cccs3)CC2)c1
Percent Effect (30.3 µM, […]): 68.46%

c1ccc(-c2cccc(N3CCC(NCCc4cscn4)CC3)c2)cc1
Percent Effect (30.3 µM, […]): 97.96%

CN(Cc1nccs1)C1CCN(c2cccc(-c3cscn3)c2)CC1
Percent Effect (30.3 µM, […]): 8.314%

CN(Cc1cnn(C)c1)C1CCN(c2cccc(-c3cscn3)c2)CC1
Percent Effect (30.3 µM, […]): 12%

CN(Cc1ccon1)C1CCN(c2cccc(-c3cscn3)c2)CC1
Percent Effect (30.3 µM, […]): -3.333%

CC(C)CC(C)NC1CCN(c2cccc(-c3cscn3)c2)CC1 (centres undefined)
Percent Effect (30.3 µM, […]): 17.78%
